Screening data: PubChem BioAssay, Sanford-Burnham Center for Chemical Genomics
Hits are enriched below; roughly 2.2% of the tested compounds scored in any of these assays.
PPC-1+TRAIL kill = kills PPC-1 cancer cells in the presence of TRAIL. PPC-1 cells + TRAIL, ATPLite viability luminescence. cell killing (% activity), % at 4 µM or 5 µM. 220,000 compounds, 0.41% hits. AID 1443;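 active = cell killing above 50% in the first pass at 4 µM, then a duplicate retest at 5 µM averaging 50% or more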
iPSC survival up = increases survival of single human iPS cells; hiPSC single-cell survival, ATPlite luminescence; 100% = ROCK inhibitor wells, 0% = DMSO; survival enhancement, % at 20 µM; 360,000 compounds, 0.044% hits; AID 602274; in the data active = survival enhancement above about 18%;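 also: cells exposed to compounds for 16 hours before the ATP read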
CF NFkB block = blocks PAF-induced NF-kB reporter in cystic fibrosis cells; inhibition, % at 5 µM; 360,000 compounds, 0.86% hits; KKLEB NF-kB-GFP reporter, GFP fluorescence overnight; AID 588850;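 active = at least 50% inhibition at 5 µM, scaled per plate between neutral and stimulator controls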;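 also: PAF is a Pseudomonas aeruginosa culture filtrate used as stimulus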
C8 TRAIL sens = caspase-8 TRAIL sensitization; NB7+C8 cells + TRAIL, ATPlite viability luminescence; inhibition (viability loss, TRAIL sensitization), % at 10 µM; 360,000 compounds, 1% hits;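 active = compounds causing at least 50% loss of cell viability in the single-dose screen, relative to plate controls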
HIF-2a inh = HIF-2a inhibition | 786-0 RCC cells HIF-2a reporter, luciferase luminescence, overnight | inhibition, % at 18.8 µM | 360,000 compounds, 0.72% hits | AID 624352;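 active = inhibition of the luminescence signal of 40% or more relative to plate controls, in a single-dose primary screen at 18.75 µM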
KKLEB tox = reduces viability of KKLEB cystic fibrosis airway cells | KKLEB CF airway cells viability, ATPlite luminescence, overnight; hits give low values; cells stimulated with P. aeruginosa culture filtrate | 360,000 compounds, 0.36% hits | activity change (cytotoxicity), % at 5 µM;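 active = corrected activity change at or below -50% at 5 µM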
PPC1 cytotox = PPC-1 cell cytotoxicity; cytotoxicity, % at 5 µM; shares compounds with PPC-1+TRAIL kill; 1,200 compounds, 50% hits; PPC-1 viability, ATPlite luminescence, overnight;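 active = reconfirmed compounds whose average cytotoxicity reaches 50% or more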
Of the large screens only hits and unclear results are named; the others gave an inactive call (follow-up assays come after a bar, where shown).

COc1cc(NC(=O)c2ccccc2)c(OC)cc1NC(=O)Cc1ccc(F)cc1	none (no result: PPC-1+TRAIL kill)
COc1ccc(OCC(=O)Nc2cc(NC(=O)COc3ccc(OC)cc3)cc(C(=O)O)c2)cc1	none (no result: PPC-1+TRAIL kill)
Cc1ccc(C(=O)/C=C/c2ccc(F)cc2)o1	none
CC1CN(C(=O)CSc2nnc(-c3ccccc3)o2)CC(C)O1 (centres undefined)	none (no result: PPC-1+TRAIL kill)
COc1cccc(-c2cnc3c(NC=O)cc(-c4cccc(NC(C)=O)c4)cn23)c1	none (no result: PPC-1+TRAIL kill)
Cc1ccc(C(=O)OCC(=O)c2cc(C)n(CC3CCCO3)c2C)cc1 (centres undefined)	none
CC(C)=NNc1nc2c(c(=O)n(C)c(=O)n2C)n1CCc1ccccc1	none
O=[N+]([O-])c1cccnc1Sc1ccc(Cl)cc1	none (no result: PPC-1+TRAIL kill)
Cc1[nH]c2ccccc2c1/C=C/C(=O)c1ccccc1	none
CC1=C(OC(=O)C(C)(C)C)C(C)(C)C(c2ccccc2)OC1=O (centres undefined)	none
CN(C)CC(O)c1ccc(C=Cc2ccc(Cl)cc2)cc1 (centres undefined)	C8 TRAIL sens 89 (no result: PPC-1+TRAIL kill)
CC(C)C[C@H]1CNC(=S)N1CC1CCCN1C[C@H](Cc1ccc(O)cc1)N1C[C@H](Cc2ccccc2)N(CC2CCCCCC2)C1=S (some centres undefined)	none (no result: PPC-1+TRAIL kill)
COCCCNC(=O)Cn1cc(/C=C(\C#N)C(=O)NC2CCCC2)c2ccccc21	none (no result: PPC-1+TRAIL kill)
COc1ccc(-c2c(C(C)=O)c(C)nc3sc4c(c23)NC(c2ccccc2)NC4=O)cc1 (centres undefined)	none
Cc1nc(-c2coc3cc(OCC(=O)O)ccc3c2=O)cs1	C8 TRAIL sens 50.1 | PPC1 cytotox inactive
Nc1ccc(-c2nc3cc(N)ccc3s2)cc1	C8 TRAIL sens 60 | PPC1 cytotox 54
Cc1ccc(S(=O)(=O)/N=C2\C=C(Nc3ccc(O)cc3)C(=O)c3ccccc32)cc1	CF NFkB block 83.1, C8 TRAIL sens 92.5, HIF-2a inh 70.5, KKLEB tox -80.2 (no result: PPC-1+TRAIL kill)
CCC(=O)c1ccc(OCC(=O)OCC(=O)N2CCCc3ccccc32)cc1	C8 TRAIL sens 88 (no result: PPC-1+TRAIL kill)
CC1(C)CC(=O)c2sc(NC(=O)c3ccccc3)nc2C1	PPC-1+TRAIL kill 52.4 (no result: iPSC survival up, CF NFkB block, C8 TRAIL sens, HIF-2a inh, KKLEB tox) | PPC1 cytotox 52.5
CCc1nnc(NS(=O)(=O)c2ccc(N3C(=O)c4ccc(C(=O)O)cc4C3=O)cc2)s1	none
C/C(=N\Nc1cc(N2CCOCC2)ncn1)c1ccccc1	none (no result: PPC-1+TRAIL kill)
NC(=O)Nc1ccc(C(=O)OCC(=O)N(Cc2ccccc2)C2CCS(=O)(=O)C2)cc1 (centres undefined)	none | PPC1 cytotox inactive
CC1(C)CC(=O)c2sc(NC(=O)C(C)(C)C)nc2C1	none
Cc1ccc(C(=O)Cn2c(NCCO)nc3ccccc32)cc1	none
CCN(CC)S(=O)(=O)c1ccc(C(=O)Nn2cnnc2)cc1	none (no result: PPC-1+TRAIL kill)
O=C(NNc1nc(=O)c2cccnc2s1)c1ccccc1O	C8 TRAIL sens 52.5
CC1(c2nnc(-c3ccncc3)o2)CC(c2ccc([N+](=O)[O-])cc2)=NO1 (centres undefined)	none
CCC(=O)c1ccc(OCC(=O)N2CCN(c3ncccn3)CC2)cc1	none (no result: PPC-1+TRAIL kill)
Cc1cc(C(=O)COC(=O)c2n[nH]c3ccccc23)c(C)n1C	C8 TRAIL sens 58.3
Cc1oc2c(C)c3oc(=O)c(CCC(=O)N[C@@H](CC(C)C)C(=O)O)c(C)c3cc2c1C	none (no result: PPC-1+TRAIL kill)
CCOc1ccc(/C=N/NC(=O)c2[nH]ncc2Br)c(O)c1	PPC-1+TRAIL kill 56.8, C8 TRAIL sens 78.9 | PPC1 cytotox 55.5
CCOc1ccc(-c2cc(CCCC(=O)N3CCN(c4ccc(OC)cc4)CC3)no2)cc1	HIF-2a inh 50.3
CCN(CC(=O)NCc1ccc(F)cc1)C(=O)C1CCN(C(=O)Nc2ccccc2)CC1	none | PPC1 cytotox inactive
CCCc1sc(N/N=C/c2ccccn2)nc1-c1ccc(F)cc1	KKLEB tox -50.7
CCOC(=O)c1c(-c2ccc(F)cc2)csc1NC(=O)c1c(-c2ccccc2)noc1C	none
COc1cc(Br)c(S(=O)(=O)Nc2c(C)n(C)n(-c3ccccc3)c2=O)cc1OC	none | PPC1 cytotox inactive
CC(=O)c1cc(F)ccc1OCC(=O)Nc1ccc2c(c1)OCO2	C8 TRAIL sens 66 (no result: PPC-1+TRAIL kill)
CCN(CCO)c1ccc(N=Nc2cc(C)[nH]n2)cc1	PPC-1+TRAIL kill 77, C8 TRAIL sens 86, HIF-2a inh 55 | PPC1 cytotox 78
COc1ccc(OCC(=O)N/N=C/C=C/c2ccccc2)cc1	C8 TRAIL sens 54.5 | PPC1 cytotox inactive
c1ccc(COc2ccc(OCCn3cncn3)cc2)cc1	none | PPC1 cytotox inactive
O=C(NCCc1cccnc1)C1CCC(=O)N(CCc2cccc(F)c2)C1 (centres undefined)	none (no result: PPC-1+TRAIL kill)
O=c1ccc(N=Nc2ccccc2)ccc1O	none
CCOC(=O)Cn1c(S(=O)(=O)Cc2ccc(F)cc2)nc(-c2ccccc2)c1-c1ccccc1	none
CCCC1OC2CC3C4CCC5=CC(=O)C=CC5(C)C4C(O)CC3(C)C2(C(=O)O)O1 (centres undefined)	CF NFkB block 74 (no result: PPC-1+TRAIL kill)
CN(C)c1ccc(C=c2c3cc([N+](=O)[O-])ccc3n3c2cc(-c2ccccc2)[n+]3C)cc1	C8 TRAIL sens 76, HIF-2a inh 75, KKLEB tox -52 (no result: PPC-1+TRAIL kill)
N=c1n(CCN2CCCC2)c2ccccc2n1CC(O)c1ccc(Cl)c(Cl)c1 (centres undefined)	none | PPC1 cytotox inactive
Nc1ccc2nc(-c3ccccc3)sc2c1	PPC-1+TRAIL kill 68, C8 TRAIL sens 76 | PPC1 cytotox 68
O=C(Nc1ccccc1C(=O)N1CCCC1)c1cccc(S(=O)(=O)N2CCCCC2)c1	none | PPC1 cytotox inactive
Cc1ccc2nc(-c3ccc(NC(=O)COC(=O)c4ccc(Br)o4)cc3)sc2c1	C8 TRAIL sens 75
Cc1sc2ncnc(SCC(=O)N3CCC(c4noc5ccc(F)cc45)CC3)c2c1C	none
CC(C)NC(=O)c1ccc2c3n(nc2c1)-c1ccccc1CO3	PPC-1+TRAIL kill 90.1, C8 TRAIL sens 90.6 | PPC1 cytotox 90.5
NC(N)=NCC(O)CN(c1ccccc1)c1ccccc1 (centres undefined)	none
Cn1nc(-c2ccccc2)c(C(O)c2ccccc2C(F)(F)F)c1Cl (centres undefined)	iPSC survival up 21.6
O=C(CCCN1C(=O)/C(=C/c2cccc(Br)c2)SC1=S)Nc1ccccn1	HIF-2a inh 65.7
N#Cc1cccc(C(=O)C(=O)N2CCCN(Cc3ccc(F)cc3)CC2)c1	none (no result: PPC-1+TRAIL kill, iPSC survival up, CF NFkB block, KKLEB tox)
CN(C)c1ccc(C=c2c3ccccc3n3c2cc(-c2ccccc2)[n+]3C)cc1	C8 TRAIL sens 54, HIF-2a inh 90 (no result: PPC-1+TRAIL kill)
